In the supplement of paper PMC7411054:
Structures can show the parent of a compound that is named as a salt.

Columns and labels:
Experiment in all cases: lowest phenotypically active concentration; higher = less potent
Conditions in all cases: treatment time: 24 h
[1] = system: A549-ACTB-RAB5A
Method in brief: (§1)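 The reporter lines, fifteen in total and built by gene editing in A549, HepG2 and WPMY1 cells, used BFP for segmentation alongside GFP and RFP/FusionRed markers. Each was treated at 0.3, 1, 3 or 9 µM for 24 h in four wells and then imaged live, with live-cell features normalised to solvent control wells. Deviation meant ≥3 of 4 wells beyond the 95th percentile of control Euclidean distances; reproducibility meant a median replicate Pearson correlation above the 95th percentile of non-replicates. Only conditions meeting both were scored as phenotypically active.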

[2] = system: A549-TP53BP1-CLTA
Method in brief: as §1

[3] = system: A549-TUBA1B-RELA
Method in brief: as §1

[4] = system: HepG2-ACTB-RAB5A
Method in brief: as §1

[5] = system: HepG2-TP53BP1-CLTA
Method in brief: as §1

[6] = system: HepG2-TUBA1B-RELA
Method in brief: as §1

[7] = system: WPMY1-ACTB-RAB5A
Method in brief: as §1

[8] = system: WPMY1-CANX-COX4
Method in brief: as §1

[9] = system: WPMY1-TUBA1B-RELA
Method in brief: as §1

[10] = system: A549-CANX-COX4
Method in brief: as §1

Row | Structure (SMILES) | lowest phenotypically active concentration [1] [µM] | lowest phenotypically active concentration [2] [µM] | lowest phenotypically active concentration [3] [µM] | lowest phenotypically active concentration [4] [µM] | lowest phenotypically active concentration [5] [µM] | lowest phenotypically active concentration [6] [µM] | lowest phenotypically active concentration [7] [µM] | lowest phenotypically active concentration [8] [µM] | lowest phenotypically active concentration [9] [µM] | lowest phenotypically active concentration [10] [µM]
1 | CN1C[C@H](C(=O)N[C@]2(C)O[C@@]3(O)[C@@H]4CCCN4C(=O)[C@H](Cc4ccccc4)N3C2=O)C[C@@H]2c3cccc4[nH]cc(c34)C[C@H]21.CN1C[C@H](C(=O)N[C@]2(C)O[C@@]3(O)[C@@H]4CCCN4C(=O)[C@H](Cc4ccccc4)N3C2=O)C[C@@H]2c3cccc4[nH]cc(c34)C[C@H]21 [dihydroergotamine] | 9 | 9 | 9 | 9 | 9 | 9 | – | – | – | –
2 | Cc1c(C(=O)Nc2cccc(C(F)(F)F)c2)cc(-c2ccccc2)n1CCCN1CCOCC1 | 9 | – | – | – | – | – | – | – | – | –
3 | O=C(Nc1ccncc1)C(=O)c1cn(Cc2ccc(Cl)cc2)c2ccccc12 [Indibulin] | ≤ 0.3 | 3 | ≤ 0.3 | 1 | 1 | 1 | ≤ 0.3 | 3 | ≤ 0.3 | –
4 | CC[C@]12C=CCN3CC[C@]4(C(=C(C(=O)OC)C1)Nc1ccccc14)[C@@H]32 [Tabersonine dichlorhydrate] | 9 | – | 9 | 9 | 9 | 9 | 9 | 9 | 9 | 9
5 | N#CC(C#N)=NNc1cccc(Cl)c1 | 9 | 9 | 9 | 9 | 9 | 9 | 9 | 9 | 3 | 9
6 | C[C@H](CCC(=O)O)C[C@H](C)C[C@H](C)C(=O)/C=C(\O)[C@H](C)C[C@H](C)C/C=C/[C@@H](C)[C@@H](O)[C@@H](C)[C@@H](O)C[C@@H]1CC[C@@](C)([C@H]2CC[C@@](C)([C@@H](C)O)O2)O1 [Ionomycin free acid] | – | – | – | – | – | 9 | 3 | 9 | – | 9
7 | COc1ccc2c(c[n+](C)c3c4cc5c(cc4ccc23)OCO5)c1OC [Chelerythrine chloride] | 3 | 9 | – | – | 9 | – | – | – | – | –
8 | COC(=O)[C@@]1(O)C[C@H]2O[C@]1(C)n1c3ccccc3c3c4c(c5c6ccccc6n2c5c31)C(=O)NC4 | ≤ 0.3 | ≤ 0.3 | ≤ 0.3 | ≤ 0.3 | ≤ 0.3 | ≤ 0.3 | ≤ 0.3 | ≤ 0.3 | ≤ 0.3 | ≤ 0.3
9 | COc1cc2c(c(OC)c1OC)-c1ccc(O)c(=O)cc1[C@@H](N)CC2 [Trimethylcolchicinic acid] | 9 | 9 | 9 | – | – | 9 | – | – | – | 9
10 | COc1ccc(N(C(=O)Oc2c(C)cccc2C)c2ccnc(Nc3ccc(N4CCN(C)CC4)cc3)n2)c(OC)c1 | 1 | 3 | 1 | ≤ 0.3 | 1 | ≤ 0.3 | 1 | – | – | 3
11 | C[C@]12CC[C@H](O)C[C@H]1CC[C@@H]1[C@@H]2C[C@@H](O)[C@]2(C)[C@@H](C3=CC(=O)OC3)CC[C@]12O [Digoxigenin] | ≤ 0.3 | ≤ 0.3 | ≤ 0.3 | 1 | 1 | 1 | 1 | 1 | 1 | 1
12 | O=c1[nH]c2ccccc2n1C1CCN(CCCC(c2ccc(F)cc2)c2ccc(F)cc2)CC1 [pimozide] | 9 | – | 3 | 3 | – | 3 | – | – | – | –
13 | N#CC(C#N)=NNc1ccc(OC(F)(F)F)cc1 | 9 | 9 | 3 | 9 | 9 | 9 | 3 | 3 | 9 | 9
14 | CCN1CCN(C(=O)Cc2ccc(Nc3ncc(F)c(Nc4ccc(C(=O)Nc5ccccc5Cl)cc4)n3)cc2)CC1 | 1 | 1 | 1 | 1 | ≤ 0.3 | ≤ 0.3 | 1 | – | 1 | 1
15 | CC[C@H]1CN2CC[C@H]1C[C@@H]2[C@@H](O)c1ccnc2ccc(OC)cc12 [Hydroquinidine HCl] | 9 | – | 9 | – | – | – | 9 | 9 | 9 | –
16 | CCCCCC[C@H]1C(=O)O[C@H](C)[C@H](NC(=O)c2cccc(NC=O)c2O)C(=O)O[C@@H](C)[C@@H]1OC(=O)CC(C)C [antimycin a] | ≤ 0.3 | ≤ 0.3 | ≤ 0.3 | ≤ 0.3 | ≤ 0.3 | ≤ 0.3 | ≤ 0.3 | ≤ 0.3 | ≤ 0.3 | ≤ 0.3
